# Experimental data: PubChem BioAssay (NCATS)
# Inconclusive results are not listed. Values without a mark were called inactive. Active and inactive are the calls of the source. Calls come from the whole dose curve; as a rule, active = well fitted inhibition curve with a large enough effect; inconclusive = small, poorly fitted or top-dose-only effect; inactive = flat fitted curve, though single readings scatter.
# System: Zika virus NS2B-NS3 protease
# Assay: Primary screen GU AMC qHTS for Zika virus inhibitors (AID 1347154); note: nearly all actives have a fitted effect of over 70% in size;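 for activity change, negative = inhibition: 0% = no-inhibitor control and -100% = no-enzyme control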
# Details: Zika NS2B-NS3 unlinked protease, AMC fluorogenic substrate; series mostly up to 54.1 µM; activity change, negative = inhibition: at the top concentration
# Procedure, shortened: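 Unlinked Zika NS2B hydrophilic domain/NS3 protease domain noncovalent complex (25 nM final) in 10 mM Tris-HCl pH 8.0, 0.01% Tween 20, with AMC peptide substrate. Fluorescence (ex 340, em 450 nm) change over 15 min, room temperature; percent inhibition fitted to 4-parameter Hill equation.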
# Potency is the fitted concentration of half-maximal effect.
SMILES,"activity change, negative = inhibition",Potency
Cc1ccc(CCn2c3c(c4cc(Cl)ccc42)CN(C)CC3)cn1,3.08%,
Oc1ccccc1,0.454%,
CC(CC(C#N)(c1ccccc1)C(C)C)N(C)C (stereo not drawn),-3.06%,
Cc1ncc(CO)c(CO)c1O,-3.06%,
CN1Cc2cc(C(=O)N3CCC(C4CCNCC4)CC3)ccc2NC(CC(=O)O)C1=O (stereo not drawn),-7.03%,
Nc1ncnc2nc[nH]c12,-3.53%,
CC(C)(C)c1ccc(C(=O)CCCCl)cc1,3.41%,
CC(COc1ccccc1)NN (stereo not drawn),1.79%,
C[C@H](CN1CCCC1)C(=O)c1ccc(C(F)(F)F)cc1,0.347%,
NC(=O)COCCN1CCN(C(c2ccccc2)c2ccc(Cl)cc2)CC1 (stereo not drawn),-0.415%,
CC(NC(CCc1ccccc1)C(=O)O)C(=O)N1C(=O)N(C)CC1C(=O)O (stereo not drawn),8.19%,
CC(=O)c1ccc(O)c(C(N)=O)c1,-1.53%,
CC(C)C(=O)Nc1cccc(C(F)(F)F)c1,1.89%,
CC(=O)c1cc2ccccc2s1,1.39%,
O=C(NO)c1ccccc1,-0.674% [at 104 µM],
O=C1Cc2cc(Cl)ccc2N1,-0.748%,
CC(C)(C)c1ccc(O)c(O)c1,-10.2% [at 104 µM],
CC(C)(C)c1cc(C=O)cc(C(C)(C)C)c1O,1.01%,
C1N2CN3CN1CN(C2)C3,-2.2%,

SMILES,"activity change, negative = inhibition",Potency
N#CC1(c2ccc(F)cc2)CCC(=O)CC1,5.53%,
CCOCCn1c(C2CCN(CCc3ccc(C(C)(C)C(=O)O)cc3)CC2)nc2ccccc21,-3.83%,
O=C(O)CCCC[C@@H]1SC[C@@H]2NC(=O)N[C@@H]21,-2.63%,
CCC(C(=O)OCCN1CCOC(c2ccccc2)C1C)c1ccccc1 (stereo not drawn),-7.61%,
Cc1cccc(N(C)C(=S)Oc2ccc3c(c2)C2CCC3C2)c1 (stereo not drawn),-4.47%,
CN1CC(=O)N2[C@H](c3ccc4c(c3)OCO4)c3[nH]c4ccccc4c3C[C@@H]2C1=O,1.29%,
COc1ccc([C@@H]2Sc3ccccc3NC(=O)[C@@H]2O)cc1,1.23%,
O=C(O)Cc1ccccc1Oc1ccc(Cl)cc1Cl,0.733%,
C=C(C)C(=O)OCC(O)CO (stereo not drawn),-0.659%,
CCCCCCn1c(=O)c2c(ncn2C)n(C)c1=O,5.34%,
O=C(O)c1cn(C2CC2)c2cc(Cl)c(F)cc2c1=O,0.101%,
Cc1onc(-c2c(Cl)cccc2Cl)c1C(=O)Cl,1.45%,
COc1c(N2C[C@@H]3CCCN[C@@H]3C2)c(F)cc2c(=O)c(C(=O)O)cn(C3CC3)c12,,14.4 µM (active)
CO[C@]1(NC(=O)CSC(F)F)C(=O)N2C(C(=O)O)=C(CSc3nnnn3CCO)CO[C@H]21,0.63%,
COc1ccccc1N1CCN(CC(O)COc2cc(OC)c(OC)c(OC)c2)CC1 (stereo not drawn),-1.7%,
CC(=O)Nc1c(I)c(NC(C)=O)c(I)c(C(=O)O)c1I,3.7%,
O=C1Nc2ccccc2C1(c1ccc(O)cc1)c1ccc(O)cc1,-4.11%,
O=C1c2ccccc2CCc2ccccc21,-1.93%,
CCCCOCCOC(=O)c1cccnc1,0.577%,
